NALP1 inh = inhibitors of NALP1 inflammasome in yeast | S. cerevisiae NALP1/ASC/caspase-1 growth, X-gal OD620, 72 h | inhibition, % at 10 µM | actives 0.61% (n = 280,000) | AID 2071; in the data active means inhibition mostly above about 24%, no sharp cut-off; inactive means mostly below about 32%
tim10-1 inh = tim10-1 yeast growth inhibition. S. cerevisiae tim10-1 ts strain growth, BacTiter-Glo, 24 h. inhibition, % at 20 µM. actives 2.2% (n = 330,000). AID 463190;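 active means inhibition of at least 40%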;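 further: mutant grown at 25 °C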
V-ATPase pH = yeast V-ATPase proton transport regulation by pHLuorin | S. cerevisiae, pHLuorin cytosolic pH fluorescence | response, % at 10 µM | actives 0.37% (n = 350,000) | AID 504577; in the data active means response mostly above about 7.3%, no sharp cut-off; inactive means mostly below about 5.4%; further: actives read high
tim23-1 inh = inhibits growth of tim23-1 mutant yeast. inhibition, % at 20 µM. actives 1.3% (n = 330,000). S. cerevisiae tim23-1 growth, BacTiter-Glo luminescence, 24 h. AID 463212;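 active means growth inhibition of the mutant yeast at or above 50%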;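 further: temperature-sensitive mutant grown at 25 °C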
TIM10 inh = TIM10 yeast growth inhibition; actives 1.4% (n = 330,000); S. cerevisiae TIM10 strain growth, BacTiter-Glo luminescence, 24 h; AID 463195; inhibition, % at 10 µM;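 active means inhibition of 40% or more at the single tested concentration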;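 further: wild-type TIM10 isogenic control strain grown at permissive 25 °C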
NALP3 yeast inh = NALP3 inhibition in yeast | inhibition, % at 10 µM | actives 0.39% (n = 330,000) | Yeast reconstituted NLRP3/ASC/caspase-1, beta-gal luminescence, 24 h;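 active means inhibition of 50% or more; inactive means inhibition below 50%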
TIM10 conf = TIM10 yeast growth inhibition, confirmed | inhibition, % at 10 µM | AID 463215 | shares compounds with TIM10 inh | S. cerevisiae tim10 strain growth, BacTiter-Glo luminescence, 24 h | actives 63% (n = 4,600);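 active means inhibition of yeast growth at or above a set limit in either of two replicates at 10 µM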; further: this counterscreen used the strain with wild-type TIM10
A number is an active result; 0 = inactive; - = no result given. Rows were chosen to be rich in hits. Some 4.2% of all compounds tested hit in one or more screens of this group.

SMILES | NALP1 inh | tim10-1 inh | V-ATPase pH | tim23-1 inh | TIM10 inh | NALP3 yeast inh | TIM10 conf
CC1CCCC(NC(=O)COC(=O)c2ccccc2NC(=O)c2ccco2)C1C (configuration not stated) | 0 | 0 | 0 | 0 | 0 | 0 | -
Cc1cccc(C=Nc2ccc3c4c(cccc24)CC3)c1O | 0 | 0 | 0 | 0 | 0 | 0 | -
O=C(COC(=O)c1ccccn1)Nc1ncc(C(F)(F)F)cc1Cl | 0 | 0 | 0 | 0 | 0 | 0 | -
CCc1n[nH]c(=S)n1/N=C/c1cc(Br)c(OC)cc1OC | 0 | 0 | 0 | 0 | 53.3 | 0 | 0
O=[N+]([O-])c1ccc2c(OCc3nnc(-c4ccccc4Br)o3)ncnc2c1 | 0 | 0 | 0 | 0 | 44.6 | 0 | 30.6
Cn1c(O)c(N=NC(=N)N)c2ccccc21 | 0 | 0 | 0 | 0 | 0 | 0 | -
O=C(CSc1ccc2ccccc2n1)N/N=C/c1ccccc1O | 0 | 0 | 0 | 0 | 41 | 0 | 0
CN1CCN(C(c2ccc(C(F)(F)F)cc2)c2ccc3cccnc3c2O)CC1 (configuration not stated) | 0 | 0 | - | 0 | 0 | 0 | -
Cc1ccccc1-n1c(-c2csc3ccccc23)n[nH]c1=S | 0 | 0 | 0 | 0 | 40.4 | 0 | 0
CCCn1cc(NC(=O)c2cc(-c3ccccc3)on2)cn1 | 0 | 0 | 0 | 0 | 43 | 0 | 41
COc1cc(/C=C/C(=O)O)cc(S(=O)(=O)N2CCCc3ccccc32)c1OC | 0 | 0 | 0 | 0 | 0 | 0 | -
CCN(CC)c1ccc(/C=C/C(=O)c2ccc(Br)cc2)cc1 | 0 | - | 0 | - | - | - | -
Cc1cccn2cc(CCNC(=O)c3cccs3)nc12 | - | 0 | 0 | 0 | 0 | 0 | -
Cc1cc(Nc2ccccc2)n(-c2ccccc2)n1 | 0 | 0 | 0 | 0 | 0 | 0 | -
Cc1ccc(S(=O)(=O)N2CCN(C(=O)CNC(=O)c3sc4ccccc4c3Cl)CC2)cc1 | - | 0 | 0 | 0 | 0 | 0 | -
O=C(CN(C1CCCCC1)S(=O)(=O)c1ccc(F)cc1)NCCCO | 0 | 0 | 0 | 0 | 0 | 0 | -
CC(=O)Cc1nsc(NC(=O)c2ccccc2Cl)n1 | 0 | 0 | 0 | 0 | 51 | 0 | 0
CC[C@H]1OC(=O)[C@H](C)[C@@H](O[C@H]2C[C@@](C)(OC)[C@@H](O)[C@H](C)O2)[C@H](C)[C@@H](O[C@@H]2O[C@H](C)C[C@H](N(C)C)[C@H]2O)[C@](C)(O)C[C@@H](C)C(=NOCOCCOC)[C@H](C)[C@@H](O)[C@]1(C)O | 0 | 0 | 0 | 0 | 0 | 0 | -
CC(C)(C)C(=O)Nc1nc2c(c(=O)[nH]1)CCCC2 | 0 | 0 | 0 | 0 | 0 | 0 | -
O=C(CCCN1C(=O)/C(=C\c2cccc(Br)c2)SC1=S)Nc1cccnc1 | 0 | 0 | 0 | 0 | 45 | 0 | 0
S=C(Nc1cccc(Br)c1)c1ccccc1 | 0 | 0 | 0 | 0 | 43.2 | 0 | 44.0
C=CCn1c(-c2cc(-c3ccccc3)sc2N)n[nH]c1=S | 0 | 0 | 0 | 0 | 48.4 | 0 | 0
CCn1c(=O)c(C(=O)NCc2cccnc2)c(O)c2ccccc21 | 0 | 0 | 0 | 0 | 44.3 | 0 | 33.1
CCc1ccc(OCCCC(=O)Nc2ccc(N3CCOCC3)cc2)cc1 | 0 | 0 | 0 | 0 | 0 | 0 | -
Cc1ccc(S(=O)(=O)n2nc(C)cc2C)cc1 | 0 | 0 | 0 | 0 | 0 | 0 | -
SMILES | NALP1 inh | tim10-1 inh | V-ATPase pH | tim23-1 inh | TIM10 inh | NALP3 yeast inh | TIM10 conf
O=c1nc2c(-c3ccccc3F)n[nH]n2c2ccccc12 | 0 | 0 | 0 | 0 | 0 | 0 | -
CCCN(CCC)S(=O)(=O)c1ccc(C(=O)Nc2nnc(-c3cccc(OC)c3)o2)cc1 | 0 | 0 | 0 | 0 | 0 | 0 | -
CCN(CC)Cc1ccc(NC(=O)c2sc3cc(Cl)ccc3c2Cl)cc1 | - | 0 | 0 | 0 | 44.0 | 0 | 39.8
COc1ccc(CNc2nc3nc(C)c(Cl)c(=O)n3[nH]2)cc1 | 0 | 0 | 0 | 0 | 0 | 0 | -
Cc1ccc(N=Cc2cc(Cc3ccccc3Cl)cc([N+](=O)[O-])c2O)c(O)c1 | 0 | 0 | 0 | 0 | 52 | 0 | 34
COc1cccc(NC(=O)COC(=O)Cc2ccc(Br)cc2)c1 | 0 | 0 | 0 | 0 | 0 | 0 | -
O=C(CN1C(=O)CCSc2ccccc21)Nc1ccc(F)cc1 | 0 | 0 | 0 | 0 | 0 | 0 | -
COc1ccc(/C=C(/C(=O)Nc2ccccc2C(=O)N2CCCC2)c2ccccc2)cc1 | 0 | 0 | 0 | 0 | 43 | 0 | 0
Fc1ccc(N2CCN(c3ncnc4c3nnn4Cc3ccccc3Cl)CC2)cc1 | - | 0 | 0 | 0 | 0 | 0 | -
CCOc1ccc(C(=O)OCC(=O)NCCCc2ccccc2)cc1 | 0 | 0 | 0 | 0 | 0 | 0 | -
C/C(=N\N=C1\NC(=O)C(CC(=O)Nc2ccc(Cl)cc2)S1)c1ccco1 (configuration not stated) | 0 | 0 | 0 | 0 | 0 | 0 | -
CC(C)CC(=O)NC(=S)Nc1cccc(NC(=O)c2ccccc2)c1 | 0 | 0 | 0 | 0 | 46.7 | 0 | 33.3
O=C(/C=C/c1ccc(Br)cc1)c1ccc(NC2=NCCCS2)cc1 | 0 | 0 | 0 | 0 | 52 | 0 | 0
COc1cccc(CN(C)C(=S)Nc2ccc(C)c(C)c2)c1 | 0 | 0 | 0 | 0 | 46.3 | 0 | 0
CC1C(=O)C(C)(C)C(=O)OC1c1ccc([N+](=O)[O-])cc1 (configuration not stated) | 0 | 0 | 0 | 0 | 0 | 0 | -
O=C(OCC#CCSc1nnc(-c2ccc([N+](=O)[O-])cc2)o1)c1cccs1 | 0 | 0 | 0 | 0 | 41 | 0 | 33
CC(Oc1ccccc1)C(=O)N1CCN=C1SCc1cccc(F)c1 (configuration not stated) | - | 0 | 0 | 0 | 0 | 0 | -
Cc1cc(N=Cc2c(O)n(-c3ccc4c(c3)OCO4)c(=O)c3ccccc23)ccn1 | 0 | 0 | 0 | 0 | 53.2 | 0 | 36.5
Cc1[nH]c2ccccc2c1CCNC(=O)c1ccc2c(c1[N+](=O)[O-])C(=O)c1ccccc1C2=O | 0 | 0 | 0 | 0 | 45 | 0 | 0
O=C(CNC(=O)c1ccccc1Br)N/N=C/c1cc(Br)ccc1O | 0 | 0 | 0 | 0 | 0 | 0 | -
O=C(Nc1ccc(Cl)cc1)N1CCC(c2nc(-c3ccc(F)cc3)no2)CC1 | 0 | 0 | 0 | 0 | 48.4 | 0 | 0
CC(C)(C)n1nnnc1C(c1cccc(C#N)c1)N1CCCc2ccccc21 (configuration not stated) | 0 | 0 | 0 | 0 | 43 | 0 | 0
Clc1ccc(-c2noc(CSc3nnc(-c4ccncc4)n3-c3ccccc3)n2)cc1 | 0 | 0 | 0 | 0 | 47.8 | 0 | 36.2
CCN(CC)C(=O)CN(C#N)c1nc(Cl)nc(N(C)C)n1 | 0 | 0 | 0 | 0 | 0 | 0 | -
CCOC(=O)c1sc(=S)n(-c2ccc(Cl)cc2)c1C | 0 | 0 | 0 | 0 | 0 | 0 | -
CC[C@@H](C)[C@H](NC(=O)CNC(=O)Cc1c(C)c2c(cc(C)c3c(C)coc32)oc1=O)C(=O)O | 0 | 0 | 0 | 0 | 0 | 0 | -
O=C(CSCc1ccc(Cl)cc1)Nc1ccc(S(=O)(=O)N2CCCCCC2)cc1 | 0 | 0 | 0 | 0 | 41.0 | 0 | 0
O=C(CSCCO)Nc1ccc([N+](=O)[O-])cc1 | 0 | 0 | 0 | 0 | 0 | 0 | -

Screens from PubChem BioAssay.
